Here are results for 39 compounds from PubChem BioAssay (NCI).

The panel holds about 83,000 compounds, 20% with a hit somewhere; the sample as a whole holds those more often.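 In brief: 96-well plates, 48 h treatment, single concentration, percent growth endpoint.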 Unmarked numbers belong to inactive results. Activity calls are given as the source filed them. How the source made its calls: active means growth percent below 10; inactive means the rest.

The test system of this experiment is SW-620 colon. Nature of the experiment: NCI-60 one-dose screen, 48 h (100 = growth as untreated, 0 = no growth, -100 = all killed). To be noted: 10 µM unless noted.
For `CC(=O)c1ccc(Nc2nc(NCCO)nc(Nc3ccc(Cl)cc3)n2)cc1`, the growth was 94.5%. In the case of `Cc1ccc(C2CC(c3ccc(Nc4nc(NCCO)nc(Nc5ccc(Cl)cc5)n4)cc3)=NN2c2cc(Cl)cc(Cl)c2)cc1` (centres undefined) it was 101%; in that of `CCCCN1CCN(c2ccc3nc(-c4ccc5nc(-c6ccc(OC)c(OC)c6)[nH]c5c4)[nH]c3c2)CC1`, -50.8% (active); in that of `Cc1cccc(NC(=O)c2sc3nc4c(cc3c2N)CCCC4)c1C`, 23.7%. In the case of `CCOC(=O)c1cc2c(n1Cc1cc(OC)c(OC)c(OC)c1)-c1oncc1CCC2` it was 21.5%; in that of `Clc1ccc(Oc2ccc(Nc3ncnc4onc(-c5ccccc5)c34)cc2)c(Cl)c1`, 99.5%.

Regarding `O=C(Nc1ccc(C23CC4CC(CC(c5ccccc5)(C4)C2)C3)cc1)c1cccs1`, the growth is 82%. In the case of `COc1cc(C(=O)Nc2ccc(-c3nc4ccccc4[nH]3)cc2)cc(OC)c1OC` it was 14.7%; in that of `CCOC(=O)C1(C(=O)OCC)N=C(c2ccccc2)C=C1c1ccccc1`, 93.3%. In the case of `CC1=C(CC(=O)c2cccc([N+](=O)[O-])c2)C(=O)c2ccccc2C1=O` it was -41.2% (active); in that of `O=c1cc(NC2CCN(CCCc3ccccc3)CC2)c2cc(Cl)ccc2o1`, 6.98% (active); in that of `O=S(=O)(Nc1ncccn1)c1ccc(NC2Nc3nc4ccccc4nc3S2)cc1` (centres undefined), 99.3%. With `COc1ccc(-c2cc(=O)c3c(OC)c4ccoc4c(/C=C/C=O)c3o2)cc1` the figure was 19.6%; with `COc1cccc2cc(N(C)c3nc(C)nc4ccsc34)ccc12`, 22.3%; with `CC[C@@H](C)[C@H](NC(=O)Cn1cc(CNC(=O)[C@@H](NC(=O)OCc2ccccc2)C(C)C)nn1)C(=O)O`, 105%. As to `COc1cc(/C=C/C(=O)c2ccc(Nc3nc(NCCO)nc(N4CCOCC4)n3)cc2)cc(OC)c1OC`, the growth was 7.8% (active). With `Cc1ccccc1CNC(=O)C1CN(c2ccc(Cl)cc2)N(c2ccc(Cl)cc2)C1=O` (centres undefined) the figure was 81.9%.

On to `COc1ccc(Cn2c(Br)c3c(c2-c2cc(OC)c(OC)c(OC)c2)CCc2sc(NC(C)=O)nc2-3)cc1`, for which the growth is 20.5%. With `CC(C)(C)c1ccc(C2CC(=O)C3=C(C2)Nc2ccccc2N(C(=O)c2ccccc2Cl)C3c2ccc(F)cc2)cc1` (centres undefined) the figure was 2.52% (active). In the case of `CCOC(=O)c1ccc(N=Cc2sc(=O)[nH]c2O)cc1` it was 100%; in that of `COC(=O)/C(CCC=C(C)C)=C1\[C@@H](OC(C)=O)C[C@@]2(C)[C@H]1C[C@@H](O)[C@H]1[C@@]3(C)CC[C@H](NCc4ccccc4)[C@@H](C)[C@@H]3CC[C@@]12C`, 63.5%; in that of `Cc1cccc2c(=O)c3c(sc12)c(NCCCNCCO)nc1ccccc13`, -51.6% (active). In the case of `C[C@@H](C(=O)NCCCC#Cc1cnc(Nc2ccc(C#N)cc2)nc1NC1CC1)N(C)C(=O)/C=C/CN(C)C` it was 42.1%.

Consider `COc1ccc(/C=c2\sc3n(c2=O)NC2C(N=3)N(C)C(=O)N2C)cc1` (centres undefined), for which the growth is 105%. With `Cn1cc([C@@H]2Nc3ccc4[nH]ncc4c3[C@H]3[C@H]4CCC(C4)[C@H]32)c(C(F)(F)F)n1` the figure was 23.5%; with `COc1cc2cc3c(=O)n4c(cc5cc(OC)ncc54)c(=O)n3c2cn1`, 105%.

`COc1ccccc1C(=O)/C=C/c1ccccc1`: the growth is 67.4%. With `CCCc1c(C)c2sc(=O)[nH]c2[nH]c1=O` the figure was 102%; with `Clc1ccc(Nc2scc3[n+]2CCC3)cc1`, 96.9%; with `CNCCNc1nc2ccccc2c2c(=O)c3cc(F)ccc3sc12`, -63.3% (active). In the case of `O=C(Nc1ccc(Cl)cc1)c1cc2ccccc2cc1OP(=O)(O)O` it was 42.3%. `COc1cc(C=C2C(=O)N(C)C(=O)N(C)C2=O)cc(CN2CCCCC2)c1O`: the growth was 104%. With `O=C(Nc1ncc(Cc2cccc(C(F)(F)F)c2)s1)C1COc2ccccc2O1` (centres undefined) the figure was 81%; with `Cc1c(-c2noc(-c3ccc([N+](=O)[O-])cc3)n2)no[n+]1[O-]`, 97.5%.

On to `O=C(N/N=C/c1ccccc1Cl)C(=O)Nc1cccc(C(F)(F)F)c1`, for which the growth is 104%. As to `O=C(NC1CCN(Cc2ccccc2)CC1)c1cc2nc(-c3ccc(Cl)s3)cc(C(F)(F)F)n2n1`, the growth is -6.12% (active).

Regarding `COc1cccc(-c2nn(C)c3sc(C(=O)NCCN4CCN(c5ccccc5F)CC4)cc23)c1`, the growth is 74.6%. With `COc1ccc(C(=O)C2CC2c2ccc(Cl)cc2)cc1` (centres undefined) the figure was 102%; with `Nc1ccc(C2c3ccccc3Oc3ccccc32)cc1`, 101%.
